The values that follow come from PubChem BioAssay.
Further: test concentration not given here.

The first experiment in a line: calcein-AM signal in unstimulated myeloma cells – cell-based, calcein-AM fluorescence, 48 h, PK04 Diversity Set, profiling panel (AID 1166).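 Further: cells grown under basal conditions without added stimulus.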 Conditions: RPMI8226 myeloma viability, higher = more signal.
In the case of `COC(=O)[C@@]1(Cc2ccc(OC)cc2)[C@H]2c3cc(C(=O)N(C)C)n(C[C@H](O)CO)c3C[C@H]2CN1C(=O)c1ccccc1`, the z-score was -1.79.

With `Cn1cccc1C(O)C1C=CC2C(=O)NC(=O)C2N1Nc1ccc(Cl)cc1Cl` (configuration not stated), the z-score is -2.24.

Regarding `COc1ccc([Si](C)(C)[C@@H]2[C@@H](CC(=O)N(CCO)Cc3ccccc3)O[C@]3(C(=O)N(Cc4cccc(N5C(=O)c6cccc7cccc5c67)c4)c4ccccc43)[C@H]2C)cc1`, the z-score was -3.72.

Consider `Cc1ccc(S[C@]2(C(=O)NCC(F)(F)F)CC(=O)N(Cc3ccccc3C(F)(F)F)[C@@H]2c2ccc(CO)cc2I)cc1`, for which the z-score was -1.71.

For `CCOc1cc(C(O)C2C=CC3C(=O)N(c4ccccc4)C(=O)C3N2Nc2ccc(C#N)cc2)ccc1O` (configuration not stated), the z-score is -1.01.

As for `COCCOC(=O)N1C(=O)[C@@]2(c3ccccc31)[C@H](C(=O)N1CCN(c3ncccn3)CC1)[C@H]1C(=O)O[C@H](c3ccccc3)[C@H](c3ccccc3)N1[C@@H]2c1ccc(O)cc1`, the z-score is -0.441.

As to `CCCC[C@@H]1C[C@H]1[C@@H](NC(=O)c1cccs1)c1ccc(C(F)(F)F)cc1`, the z-score is -1.47.

Turning to `COC(=O)c1ccc([C@H](NC(=O)c2ccco2)[C@]2(C)C[C@H]2C2CCCCC2)cc1`, the z-score was -3.28.

Regarding `O[C@@H](Cc1ccccc1)[C@@H](/C=C/C1CC1)N(CC#Cc1ccccc1)Cc1cccc(Cl)c1`, the z-score is -0.0958.

Turning to `N#Cc1ccc(C(O)C2C=CC3C(=O)N(c4ccccc4)C(=O)C3N2Nc2ccccc2)cc1` (configuration not stated), the z-score is -0.153.

For the compound `CC(C)N1C(=O)c2ccccc2[C@@H](C(=O)NC2CC2)[C@@H]1c1ccc(CO)cc1`, the z-score was 0.282.

For `COC(=O)c1nc2oc1CC[C@@H](CO)NC(=O)N(C)Cc1cnnn1C[C@H](Cc1ccccc1)NC2=O`, the z-score is 0.529.

As to `C=CCNC(=O)[C@@H]1[C@H]2C(=O)O[C@H](c3ccccc3)[C@H](c3ccccc3)N2[C@H](c2ccc(O)cc2)[C@@]12C(=O)N(C(=O)OCCOC)c1ccc(C#CC3(O)CCCCCC3)cc12`, the z-score was 0.895.

For the compound `O=C1C=C(c2ccccc2)C(=O)c2ccc([C@H]3Oc4ccccc4S(=O)(=O)N4CCC[C@@H]34)cc21`, the z-score is -4.03.

On to `C=C(COC)/C(=C/C[C@H](OC(C)=O)c1ccc(OCCO)cc1)c1cc(C(=O)OC)ccc1OC`, for which the z-score is 0.598.

Consider `CC(C)[Si](C#C[Si](C(C)C)(C(C)C)C(C)C)(O[C@H](C)c1cn([C@H](CO)Cc2ccccc2)nn1)C(C)C`, for which the z-score is 0.482.

Consider `CC1CC/C=C\[C@H]2OC34C=CCN(C(C)C)C(=O)[C@H]3N(CCCCCCO)C(=O)[C@@H]4C2C(=O)O1` (some centres not stated), for which the z-score is 0.626.

`CC1CC/C=C\[C@H]2OC34C=CCN(c5ccc(Cl)cc5)C(=O)[C@H]3N(CCCCCO)C(=O)[C@]4(C)C2C(=O)O1` (some centres not stated): the z-score was -0.381.

In the case of `COCCCNC(=O)[C@@]1(Sc2ccc(C)cc2)CC(=O)N(C2CCCCC2)[C@@H]1c1ccc(CO)cc1`, the z-score is -1.45.

As to `[N-]=[N+]=Nc1ccccc1[C@H]1OC(c2ccc(OCCCO)cc2)=N[C@@]1(Cc1ccccc1)C(=O)N1CCCCC1`, the z-score is -3.83.

In the case of `CC(C)OC(=O)C=C1C[C@@H](c2ccc(C(F)(F)F)cc2)O[C@@H](c2ccc(C(F)(F)F)cc2)O1`, the z-score is -1.51.

As to `[N-]=[N+]=Nc1ccccc1[C@@H]1OC(c2ccc(OCCCO)cc2)=N[C@]1(Cc1ccccc1)C(=O)NCC(O)CO` (some centres not stated), the z-score was -1.81.

For `[N-]=[N+]=Nc1ccccc1C[C@]1(C(N)=O)N=C(c2ccc(OCCCO)cc2)O[C@H]1c1ccccc1N=[N+]=[N-]`, the z-score is -3.48.

As to `C[C@@H]1NC(=O)[C@@]23C(=O)N[C@@H](Cc4ccccc4)C2[C@H](C)[C@@]2(C)O[C@H]2C3/C=C/C/C=C\CNC(=O)[C@@H]2CCCN2C1=O` (some centres not stated), the z-score is -0.0448.

`COCCCNC(=O)[C@]1(CCS(=O)(=O)c2ccccc2)N=C(c2ccc(OCCCO)cc2)O[C@@H]1c1ccccc1N=[N+]=[N-]`: the z-score is -0.311.

Turning to `O=C1OCCC/C=C\[C@H]2OC34C=CCN(CCN5CCOCC5)C(=O)[C@H]3N(CCCCCCO)C(=O)[C@@H]4C12` (some centres not stated), the z-score was 0.279.

The nature of another experiment: JC-1 mitochondrial signal, unstimulated HepG2 cells – cell-based, JC-1 fluorescence, 24 h, 100 nL compound, profiling panel (AID 1167). Conditions: HepG2 mitochondrial potential, higher = more signal.
In turn, `[N-]=[N+]=NCc1ccccc1C[C@@]1(C(=O)N2CCCCC2)N=C(c2ccc(OCCCO)cc2)O[C@@H]1c1ccccc1` yielded a z-score of 0.622.

As for `O=C1O[C@@H](c2ccccc2)[C@@H](c2ccccc2)N2[C@@H](c3ccc(OCCO)cc3)[C@]3(C(=O)Nc4ccccc43)[C@@H](C(=O)O)[C@H]12`, the z-score is -1.36.

As to `CC(CO)N1C(=O)[C@@H]2[C@H]3C(=O)OCC=C[C@H]3OC23C=CCN(C(C)(C)C)C(=O)[C@@H]13` (some centres not stated), the z-score is -0.936.

Regarding `CN1C(=O)C2C=CC(C(O)c3cccc4ccccc34)N(N3CCCCC3)C2C1=O` (configuration not stated), the z-score is -1.79.

For the compound `CN(C)C(=O)[C@]1(CCS(=O)(=O)c2ccccc2)N=C(c2ccc(OCCCO)cc2)O[C@@H]1c1ccccc1N=[N+]=[N-]`, the z-score was 0.621.

In turn, `COC(=O)[C@@]1(Cc2ccc(F)cc2)[C@H]2c3cc(C(=O)N4CCCC4)n(CCc4ccc(O)c(O)c4)c3C[C@H]2CN1C(=O)c1ccccc1` yielded a z-score of 0.54.

`CN(C)CCCNC(=O)[C@@]1(c2ccc([N+](=O)[O-])cc2)CC(=O)N(CC23CC4CC(CC(C4)C2)C3)[C@@H]1c1ccc(CO)cc1I` yielded a z-score of -2.77.

On to `Cc1cc(C)c(C(O)C2C=CC3C(=O)NC(=O)C3N2Nc2ccc(Cl)cc2Cl)c(C)c1` (configuration not stated), for which the z-score was -2.65.

As to `COCCOC(=O)N1C(=O)[C@@]2(c3cc(C#CC4=CCCCC4)ccc31)[C@H](c1ccc(OCCO)cc1)N1[C@H](c3ccccc3)[C@H](c3ccccc3)OC(=O)[C@H]1[C@@H]2C(=O)N1CCN(c2ncccn2)CC1`, the z-score stood at 0.955.

In turn, `C=CCC(OC(C)=O)[C@@H]1[C@@H](N(Cc2ccc(-c3ccccc3)cc2)C(=O)Cc2ccc(F)cc2)c2cc(OCCCO)ccc2N1C(=O)Cc1ccc(OC)cc1` (some centres not stated) yielded a z-score of 1.69.

In turn, `COC(=O)[C@@]1(Cc2ccc(OC)cc2)[C@H]2c3cc(C(=O)N(C)C)n(C[C@H](O)CO)c3C[C@H]2CN1C(=O)c1ccccc1` came in with a z-score of 0.906.

Consider `Cn1cccc1C(O)C1C=CC2C(=O)NC(=O)C2N1Nc1ccc(Cl)cc1Cl` (configuration not stated), for which the z-score was -2.72.

`COc1ccc([Si](C)(C)[C@@H]2[C@@H](CC(=O)N(CCO)Cc3ccccc3)O[C@]3(C(=O)N(Cc4cccc(N5C(=O)c6cccc7cccc5c67)c4)c4ccccc43)[C@H]2C)cc1`: the z-score is 0.641.

With `Cc1ccc(S[C@]2(C(=O)NCC(F)(F)F)CC(=O)N(Cc3ccccc3C(F)(F)F)[C@@H]2c2ccc(CO)cc2I)cc1`, the z-score amounted to 0.16.

In turn, `CCOc1cc(C(O)C2C=CC3C(=O)N(c4ccccc4)C(=O)C3N2Nc2ccc(C#N)cc2)ccc1O` (configuration not stated) displayed a z-score of -2.67.

The compound `COCCOC(=O)N1C(=O)[C@@]2(c3ccccc31)[C@H](C(=O)N1CCN(c3ncccn3)CC1)[C@H]1C(=O)O[C@H](c3ccccc3)[C@H](c3ccccc3)N1[C@@H]2c1ccc(O)cc1` registered a z-score of 0.745.

As for `CCCC[C@@H]1C[C@H]1[C@@H](NC(=O)c1cccs1)c1ccc(C(F)(F)F)cc1`, the z-score is -1.04.

Compound `COC(=O)c1ccc([C@H](NC(=O)c2ccco2)[C@]2(C)C[C@H]2C2CCCCC2)cc1` displayed a z-score of -2.5.

As for `O[C@@H](Cc1ccccc1)[C@@H](/C=C/C1CC1)N(CC#Cc1ccccc1)Cc1cccc(Cl)c1`, the z-score is -0.549.

`N#Cc1ccc(C(O)C2C=CC3C(=O)N(c4ccccc4)C(=O)C3N2Nc2ccccc2)cc1` (configuration not stated) had a z-score of -0.651.

The compound `CC(C)N1C(=O)c2ccccc2[C@@H](C(=O)NC2CC2)[C@@H]1c1ccc(CO)cc1` came in with a z-score of 0.507.

`COC(=O)c1nc2oc1CC[C@@H](CO)NC(=O)N(C)Cc1cnnn1C[C@H](Cc1ccccc1)NC2=O` came in with a z-score of 0.912.

`C=CCNC(=O)[C@@H]1[C@H]2C(=O)O[C@H](c3ccccc3)[C@H](c3ccccc3)N2[C@H](c2ccc(O)cc2)[C@@]12C(=O)N(C(=O)OCCOC)c1ccc(C#CC3(O)CCCCCC3)cc12`: the z-score stood at 0.577.

`O=C1C=C(c2ccccc2)C(=O)c2ccc([C@H]3Oc4ccccc4S(=O)(=O)N4CCC[C@@H]34)cc21`: the z-score is -3.82.

Compound `C=C(COC)/C(=C/C[C@H](OC(C)=O)c1ccc(OCCO)cc1)c1cc(C(=O)OC)ccc1OC` registered a z-score of 2.6.

Regarding `CC(C)[Si](C#C[Si](C(C)C)(C(C)C)C(C)C)(O[C@H](C)c1cn([C@H](CO)Cc2ccccc2)nn1)C(C)C`, the z-score amounted to 0.376.

In turn, `CC1CC/C=C\[C@H]2OC34C=CCN(C(C)C)C(=O)[C@H]3N(CCCCCCO)C(=O)[C@@H]4C2C(=O)O1` (some centres not stated) had a z-score of -0.0558.

As for `CC1CC/C=C\[C@H]2OC34C=CCN(c5ccc(Cl)cc5)C(=O)[C@H]3N(CCCCCO)C(=O)[C@]4(C)C2C(=O)O1` (some centres not stated), the z-score was -0.197.

Consider `COCCCNC(=O)[C@@]1(Sc2ccc(C)cc2)CC(=O)N(C2CCCCC2)[C@@H]1c1ccc(CO)cc1`, for which the z-score was -0.155.

The compound `[N-]=[N+]=Nc1ccccc1[C@H]1OC(c2ccc(OCCCO)cc2)=N[C@@]1(Cc1ccccc1)C(=O)N1CCCCC1` yielded a z-score of -0.251.

In turn, `CC(C)OC(=O)C=C1C[C@@H](c2ccc(C(F)(F)F)cc2)O[C@@H](c2ccc(C(F)(F)F)cc2)O1` had a z-score of -0.393.

`[N-]=[N+]=Nc1ccccc1[C@@H]1OC(c2ccc(OCCCO)cc2)=N[C@]1(Cc1ccccc1)C(=O)NCC(O)CO` (some centres not stated) gave a z-score of 0.307.

`[N-]=[N+]=Nc1ccccc1C[C@]1(C(N)=O)N=C(c2ccc(OCCCO)cc2)O[C@H]1c1ccccc1N=[N+]=[N-]` registered a z-score of -1.04.

As for `C[C@@H]1NC(=O)[C@@]23C(=O)N[C@@H](Cc4ccccc4)C2[C@H](C)[C@@]2(C)O[C@H]2C3/C=C/C/C=C\CNC(=O)[C@@H]2CCCN2C1=O` (some centres not stated), the z-score is -0.175.

`COCCCNC(=O)[C@]1(CCS(=O)(=O)c2ccccc2)N=C(c2ccc(OCCCO)cc2)O[C@@H]1c1ccccc1N=[N+]=[N-]` returned a z-score of -0.0945.

Take `O=C1OCCC/C=C\[C@H]2OC34C=CCN(CCN5CCOCC5)C(=O)[C@H]3N(CCCCCCO)C(=O)[C@@H]4C12` (some centres not stated): the z-score came out at 0.538.
